Screening data (PubChem)
TbREL1 primary: TbREL1 RNA ligase inhibitors, primary screen, biochemical, FRET fluorescence | RNA-editing ligase 1, mitochondrial (Trypanosoma brucei brucei), P86926 | TbREL1 RNA ligation | inhibition, % at 9.66 µM | 89,000 compounds, 0.49% hits;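 active means inhibition above the mean inhibition across all screened compounds plus 3 SD, cut at about 11% in these data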;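 further: 0% = plate median of test wells and 100% = NSC42067 control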
Target sequence (P86926 whole entry, looked up): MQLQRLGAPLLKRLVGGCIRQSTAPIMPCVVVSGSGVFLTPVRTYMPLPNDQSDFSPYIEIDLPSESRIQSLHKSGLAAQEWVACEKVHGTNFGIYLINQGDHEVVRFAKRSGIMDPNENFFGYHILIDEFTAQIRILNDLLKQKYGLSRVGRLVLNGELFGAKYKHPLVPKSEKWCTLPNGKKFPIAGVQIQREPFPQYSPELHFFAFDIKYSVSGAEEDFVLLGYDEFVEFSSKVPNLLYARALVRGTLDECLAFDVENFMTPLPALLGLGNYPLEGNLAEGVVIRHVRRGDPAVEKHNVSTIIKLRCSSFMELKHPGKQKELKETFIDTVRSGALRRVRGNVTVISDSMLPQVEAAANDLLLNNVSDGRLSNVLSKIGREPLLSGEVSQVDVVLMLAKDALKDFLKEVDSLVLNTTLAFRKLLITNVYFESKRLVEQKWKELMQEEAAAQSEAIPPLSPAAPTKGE
TbREL1 conf: TbREL1 RNA ligase inhibitors, confirmation, biochemical, FRET fluorescence, triplicate; shares compounds with TbREL1 primary; TbREL1 RNA ligation; inhibition, % at 9.66 µM; 390 compounds, 37% hits;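 active means mean inhibition across replicates above a set limit taken from the earlier primary screen, cut at about 11% in these data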;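 further: 0% = REL1 with substrate and DMSO and 100% = REL1 plus control inhibitor NSC42067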
* marks the source's active call; other numbers are inactive results. This excerpt belongs to a sample that is enriched for hits.

SMILES	TbREL1 primary	others
NC(=O)C1CCN(c2ncc(Br)s2)CC1	1
CCC1CCCCN1S(=O)(=O)c1ccccc1[N+](=O)[O-] (centres undefined)	-2
C#CCOCCOCCOCCNc1nc(N2CCN(C(=O)[C@H](CCCN=C(N)N)n3cc(C(N)[C@@H](C)CC)nn3)CC2)nc(N2CCN(C(=O)[C@H](CCC(=O)O)n3cc([C@@H](N)CCCCN)nn3)CC2)n1 (some centres undefined)	2
CSc1ccccc1NC(=O)CN(C)Cc1ccc(Br)cc1	0
CN=C1S/C(=C/c2cc(C)n(-c3cc(C)ccc3OC)c2C)C(=O)N1C	-5
O=C(CSc1nnc(NC(=O)c2ccco2)s1)Nc1ccc(F)cc1	4
N=c1c2c(ccn1CCCc1ccccc1)Oc1ccc3ccccc3c1C2c1ccccc1 (centres undefined)	6
O=C(O)c1ccc(S(=O)(=O)c2ccc3c(c2)C(=O)N(NC(=O)c2ccc(O)cc2)C3=O)cc1	12*	TbREL1 conf=2
O=[N+]([O-])c1cc(C=NN2CCN(Cc3ccccc3Cl)CC2)ccc1Cl	0
ON=C(c1ccccc1)c1ccc2c3c(cccc13)CC2	12*	TbREL1 conf=3
C=CCn1c(SCC(=O)c2ccc(-c3ccccc3)cc2)nnc1-c1ccc(OC)cc1	0
CCCCCCCN1C(Nc2ccccc2)=NC[C@@H]1CC(C)C	12*	TbREL1 conf=20*
c1ccc2c(C[C@@H]3CNCCN3CCCCC3CCCCC3)cccc2c1	14*	TbREL1 conf=11
Cc1onc(-c2ccccc2)c1C(=O)N(Cc1ccccn1)Cc1ccccn1	11*	TbREL1 conf=4
CCOC(=O)c1ccc(CC(=O)c2ccc(O)c(O)c2O)o1	35*	TbREL1 conf=84*
O=C(NC(C(=O)O)c1ccccc1)c1ccccc1 (centres undefined)	1
O=C(NCCc1ccc(F)cc1)c1ccc2c(c1)ncn2C1CCCCC1	0
CCCCC(=O)Nc1ccc(C(=O)NCC2COc3ccccc3O2)cc1 (centres undefined)	0
O=C(Cc1ccc2c(c1)OCO2)N1CCC(n2nc(-c3ccccc3)oc2=O)CC1	0
COC(=O)C1CN(CCc2ccccc2)CCS(=O)(=O)N1Cc1ccccc1F (centres undefined)	-5
CC(C)NC(=O)C1CCN(c2cncnc2)CC1	4
CCCC1CCC2(CC1)CCC2OC(=S)Nc1ccc(N(C)C)cc1 (centres undefined)	-5
COC(=O)[C@]12C[C@H](CC(=O)N3CCSCC3)C(=O)N(Cc3ccco3)C1=C[C@H](COCc1ccccc1)O[C@@H]2C	2
O=C(NCCc1ccc(F)cc1)c1cc2ccccn2n1	2
Cn1cccc1C=NNC(=O)c1cc(-c2ccc(Cl)cc2)n[nH]1	1
SMILES	TbREL1 primary	others
O=C(CSc1nnc(-c2cccnc2)n1-c1ccc(Cl)cc1)Nc1ccc(S(=O)(=O)Nc2nccs2)cc1	-2
COc1cccc(CNC(=O)CCCN2C(=O)COc3ccc(C)cc32)c1OC	0
Cc1[nH]c2ccccc2c1CC(=O)Nc1ccc(Oc2cccnc2)cc1	3
Brc1ccc(COc2cccc3cccnc23)cc1	4
O=C(NCCN1CCC(Cc2ccccc2)CC1)C1CCCN(S(=O)(=O)c2cccs2)C1 (centres undefined)	2
OCCOCCn1c(CCNc2nc(-c3ccc(F)cc3)cs2)nc2cc(C(F)(F)F)ccc21	-4
COC(=O)C1=C(C)N(Cc2ccc(Cl)cc2)C(=S)NC1c1ccccc1 (centres undefined)	1
O=c1c2c3c(sc2nc2n1CCCCC2)CCC3	4
O=C(NCCc1nc2ccccc2n1CCOc1cc(F)ccc1F)C1CCCCC1	2
COc1cc(-c2csc(N3CCC(C(N)=O)CC3)n2)cc(OC)c1OC	8
CCCC[C@H](C(=O)N(C)c1ccccc1)[C@@H](O)c1ccc(C(C)=O)cc1	-5
COC(=O)c1ccc2nc(-c3ccc(C)cc3)c(Cc3cccc(F)c3)n2c1	7
Cc1ccc(C(C)C)c(OCCNCCc2ccccc2)c1	13*	TbREL1 conf=15*
O=C(Nc1nc2c(s1)CCCC2)c1ccc(S(=O)(=O)N2CCCc3ccccc32)cc1	6
Cc1onc(-c2ccccc2Cl)c1C(=O)N1CCCCC1	-6
O=C1NC(=S)S/C1=C\c1ccc(SCc2ccccc2)o1	43*	TbREL1 conf=7
CCOc1ccccc1-c1nc(C(N)=O)c2[nH]c(=O)n(-c3ccc(F)cc3)c2n1	0
COc1cccc(OCCNCc2ccccc2)c1	1
CSc1ccccc1NC(=O)CN(C)CC(=O)Nc1ccccc1F	12*	TbREL1 conf=3
COC(=O)[C@H](C)NC(=O)C(Cc1ccc2c(c1)OCO2)NC(C)=O (some centres undefined)	0
O=C(O)c1ccccc1-c1ccc(/C=C/c2cc(C(F)(F)F)[nH]c(=O)n2)o1	-15
Cc1nn(-c2ccccc2)c2sc(C(=O)N3CCN(S(=O)(=O)c4ccc(Br)s4)CC3)cc12	0
COc1ccc(Cn2ccc3ccc(-c4ccc5ccn(C(=O)c6ccccc6C)c5c4)cc32)cc1	-1
COCCCNCCCCOc1c(Cl)cc(C)cc1Br	12*	TbREL1 conf=8
Cc1ccccc1CN1CCCCC(NC(=O)c2ccc(COc3ccccc3)cc2)C1=O (centres undefined)	0
SMILES	TbREL1 primary	others
Cc1nc2cc(C(F)(F)F)ccc2n1CCNc1nc(-c2ccc([N+](=O)[O-])c(Cl)c2)cs1	0
CN=C1S/C(=C/c2cc(C)n(-c3ccc(Cl)cc3F)c2C)C(=O)N1C	-8
Cc1ccc(-n2c(SCC(=O)Nc3ccccc3-c3ccccc3)nnc2-c2cccnc2)cc1	1
COc1ccc(C[C@H]2CN3C(=NC[C@H]3Cc3ccccc3)N2CCNC(=O)CCC2CCCCC2)cc1	11*	TbREL1 conf=19*
CC(=O)c1ccc(Nc2ccc(-c3ccccc3F)nn2)cc1	13*	TbREL1 conf=3
O=C(Nc1ccccn1)c1cc2cc([N+](=O)[O-])ccc2s1	1
CCOC(=O)C1CCN(C(=O)CN(c2cc(Cl)ccc2OC)S(=O)(=O)c2ccccc2)CC1	1
CC(=O)Oc1cc(C(=O)OCC(=O)NC23CC4CC(CC(C4)C2)C3)cc(OC(C)=O)c1OC(C)=O	12*
NC(=O)c1ccc2nc(NC(=O)c3ccc(N)cc3)sc2c1	4
Cc1ccc(S(=O)(=O)N2CCCC(C(=O)NCCN3CCC(Cc4ccccc4)CC3)C2)cc1 (centres undefined)	9
Nc1ccc2nc(-c3cccnc3)[nH]c2c1	0
O[C@@H](Cc1ccccc1)[C@@H](/C=C/c1ccccc1)NCCc1ccccc1	11*	TbREL1 conf=10
Cn1c(Cn2c(=O)sc3ccccc32)nnc1SCC(=O)N1CCCCCC1	-2
COC(=O)[C@]12C[C@H](CC(=O)N3CCOCC3)C(=O)N(Cc3ccc(Cl)cc3Cl)C1=C[C@H](C(C)(C)C)O[C@@H]2C	0
Cc1ccc(-c2nnc(SCC(=O)NNC(=S)Nc3ccccc3)n2C2CCCCC2)cc1	-12
NS(=O)(=O)c1ccc(NC(=O)c2cc(=O)c3ccccc3o2)cc1	6
CN1C2=N[C@@H](c3cccc(C(F)(F)F)c3)CC(=O)N2/C(=C\c2ccccc2)[C@H]1c1ccccc1	-3
